Results filed as inconclusive are left out. The source made the active and inactive calls. Unless noted, calls follow the shape of the dose curve; as a rule, active = well fitted curve in the direction sought with a large enough effect; inconclusive = small, poorly fitted or top-dose-only effect, or another doubt; inactive = no such curve, though single readings can be large; an effect the other way counts as inactive or inconclusive.
Columns and labels:
[1] = biological target: Lysosomal acid glucosylceramidase (Homo sapiens) (UniProt P04062); assay: Glucocerebrosidase-p2 (AID 348; in the data active = potency below about 10 µM; also: potency is read from the fitted curve at half-maximal effect); details: purified GBA, blue fluorogenic substrate, 40 min
Chain of Lysosomal acid glucosylceramidase (Homo sapiens) (P04062 whole entry, looked up): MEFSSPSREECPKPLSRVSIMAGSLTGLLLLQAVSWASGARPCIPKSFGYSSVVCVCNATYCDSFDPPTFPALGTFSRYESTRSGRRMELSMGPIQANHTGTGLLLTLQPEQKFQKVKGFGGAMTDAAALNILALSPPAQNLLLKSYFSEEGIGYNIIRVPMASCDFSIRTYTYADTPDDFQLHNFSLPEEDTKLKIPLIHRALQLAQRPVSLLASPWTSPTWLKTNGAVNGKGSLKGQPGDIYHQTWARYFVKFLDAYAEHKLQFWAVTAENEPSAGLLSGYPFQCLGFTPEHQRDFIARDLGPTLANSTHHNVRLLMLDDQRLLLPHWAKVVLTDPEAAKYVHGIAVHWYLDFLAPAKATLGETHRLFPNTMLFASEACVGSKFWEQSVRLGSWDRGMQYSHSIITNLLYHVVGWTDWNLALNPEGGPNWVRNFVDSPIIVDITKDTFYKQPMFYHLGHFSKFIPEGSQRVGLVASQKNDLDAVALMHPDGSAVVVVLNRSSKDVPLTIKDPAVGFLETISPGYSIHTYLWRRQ
Procedure, shortened: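 Normal human glucocerebrosidase (0.2 nM) with blue fluorogenic substrate (80 uM final) in citrate/phosphate pH 5.9 with 10mM sodium taurocholate, 0.01% tween-20; 40 min RT, NaOH/glycine stop; fluorescence Ex 365/Em 440; AC50 from a titration from 0.6 nM upwards.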

[2] = biological target: Cytochrome P450 1A2 (Homo sapiens) (UniProt P05177); assay: p450-cyp1a2 (AID 410; calls by dose curve; also: potency is read from the fitted curve at half-maximal effect); details: recombinant CYP1A2, luciferin-ME demethylation, luminescence; series mostly up to 57 µM
Chain of Cytochrome P450 1A2 (Homo sapiens) (P05177 whole entry, looked up): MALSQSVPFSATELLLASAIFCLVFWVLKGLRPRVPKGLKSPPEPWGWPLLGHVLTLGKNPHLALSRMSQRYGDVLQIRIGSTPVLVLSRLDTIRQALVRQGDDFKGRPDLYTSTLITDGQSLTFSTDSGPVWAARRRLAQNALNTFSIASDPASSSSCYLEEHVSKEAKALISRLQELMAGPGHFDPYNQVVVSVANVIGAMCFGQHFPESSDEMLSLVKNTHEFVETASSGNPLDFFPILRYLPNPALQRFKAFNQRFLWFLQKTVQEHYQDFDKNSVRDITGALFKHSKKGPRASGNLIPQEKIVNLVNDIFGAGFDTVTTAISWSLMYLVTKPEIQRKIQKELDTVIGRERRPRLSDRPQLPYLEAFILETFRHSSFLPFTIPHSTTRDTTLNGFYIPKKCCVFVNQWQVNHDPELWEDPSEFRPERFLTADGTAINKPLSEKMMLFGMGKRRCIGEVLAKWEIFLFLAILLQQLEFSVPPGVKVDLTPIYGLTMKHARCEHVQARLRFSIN
Procedure, shortened: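 O-Demethylation of luciferin 6' methyl ether by human CYP1A2 is monitored as luciferase luminescence. Substrate sits at Km (100uM); enzyme is 20nM. Values are scaled to 57 uM furafylline as maximal inhibition.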

[3] = NFAT Signaling Pathway (AID 444; active = well fitted curve in either direction with a large enough effect, not every such curve was filed as active;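 also: carbachol stimulus at about its EC50 of 1 µM final; % is scaled to controls: 0 for no effect and ±100 for the full control effect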); details: Jurkat NFAT-bla M1, carbachol, beta-lactamase ratio, 5 h; at 7.69 µM (top of the series) unless noted
Procedure, shortened: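 Read-out: CCF4 FRET ratio (460 nm/530 nm) after 1 h RT dye loading, used for %activity and AC50 from titration series. Cells: Jurkat NFAT-β-lactamase/M1 line, treated with compound plus 1 uM carbachol for 5 h, 37 °C.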

[4] = Stat Signaling Pathway (AID 446; active = well fitted curve in either direction with a large enough effect, not every such curve was filed as active;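 also: ME-180 cervical cancer cells given 40 pM IL-6 alongside compound; SIE-controlled beta-lactamase reporter measured as 460/530 nm FRET emission ratio; % is scaled to controls: 0 for no effect and ±100 for the full control effect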); details: ME-180 SIE beta-lactamase reporter, IL-6 stimulated, 5 h; at 7.69 µM (top of the series) unless noted
Procedure, shortened: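 FRET read-out (405 nm excitation, 460/530 nm emission) of a beta-lactamase reporter under a STAT-inducible element in ME-180 cervical carcinoma cells. Cells with compound receive 40 pM IL-6 for 5 h. Values are normalised to AC90 stimulation and AC90 JAK-inhibitor controls.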

[5] = biological target: Glucocorticoid receptor (Homo sapiens) (UniProt P04150); assay: GR-GFP Redistribution (AID 450;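 active = compounds whose dose series gives a full or clear partial fitted curve of increased nuclear translocation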; also: potency is read from the fitted curve at half-maximal effect); details: U2OS GR-GFP nuclear translocation, laser cytometry, 2 h
Chain of Glucocorticoid receptor (Homo sapiens) (P04150 whole entry, looked up, the tested form may be a part): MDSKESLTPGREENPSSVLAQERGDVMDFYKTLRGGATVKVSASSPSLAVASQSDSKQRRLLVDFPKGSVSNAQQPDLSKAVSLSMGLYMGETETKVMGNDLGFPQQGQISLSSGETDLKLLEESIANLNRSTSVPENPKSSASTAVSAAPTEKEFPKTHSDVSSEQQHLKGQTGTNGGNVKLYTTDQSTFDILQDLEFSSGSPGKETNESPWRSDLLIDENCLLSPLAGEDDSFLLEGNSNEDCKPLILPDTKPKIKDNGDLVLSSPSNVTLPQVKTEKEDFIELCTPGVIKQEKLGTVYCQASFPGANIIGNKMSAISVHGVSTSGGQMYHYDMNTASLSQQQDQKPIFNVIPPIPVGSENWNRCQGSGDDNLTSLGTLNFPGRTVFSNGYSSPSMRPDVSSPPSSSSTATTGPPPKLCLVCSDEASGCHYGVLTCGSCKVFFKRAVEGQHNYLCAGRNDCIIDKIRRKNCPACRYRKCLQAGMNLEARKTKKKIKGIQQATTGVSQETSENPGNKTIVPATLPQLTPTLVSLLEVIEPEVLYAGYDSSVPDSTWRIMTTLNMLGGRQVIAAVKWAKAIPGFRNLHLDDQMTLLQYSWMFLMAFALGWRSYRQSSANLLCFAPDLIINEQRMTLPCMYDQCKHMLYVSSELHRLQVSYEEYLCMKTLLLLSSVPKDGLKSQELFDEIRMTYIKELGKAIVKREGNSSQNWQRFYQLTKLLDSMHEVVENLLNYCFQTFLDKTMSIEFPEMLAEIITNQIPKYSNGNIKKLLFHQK

[6] = biological target: Glucocorticoid receptor (Homo sapiens) (UniProt P04150); assay: GR-EFC Redistribution (AID 451; calls by dose curve; also: potency is read from the fitted curve at half-maximal effect); details: CHO-K1 GR-EFC translocation, beta-gal luminescence, 2 h
Procedure, shortened: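 Translocation of GR-ED fusion to nuclear EA restores b-gal, read by luminescence after 1 h room-temperature detection. Engineered CHO-K1 biosensor cells, 1,000/well, exposed 2 h at 37 C to titrations up to 46 uM final.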

[7] = biological target: Mitogen-activated protein kinase 10 (Mus musculus) (UniProt Q61831); assay: JNK3 AlphaScreen Assay (AID 530; active = well fitted curve in either direction with a large enough effect, not every such curve was filed as active;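 also: kinase came from lysate of stimulated human HepG2 cells; signal reports phosphorylation of biotinylated GST-cJun 1-79 at Ser73 with 10 µM ATP; % is scaled to controls: 0 for no effect and ±100 for the full control effect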); details: JNK3 lysate, c-Jun phosphorylation; series mostly up to 57.1 µM
Procedure, shortened: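 qHTS titrations with 15 min compound pre-incubation before adding ATP (10 uM final). Read-out: AlphaScreen of Ser73-phosphorylated biotin-GST-cJun using HepG2 lysate JNK3 activated by IL-1β and TNFα.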

[8] = biological target: 3',5'-cyclic-AMP phosphodiesterase 4B (Homo sapiens) (UniProt Q07343); assay: qHTS Assay for Inhibitors of PDE-IV (AID 607; active = well fitted activation curve with a large enough effect in the main read-out, with a control signal flat, not every such curve was filed as active; also: % of control where 0% means no effect); details: HEK293 ACTOne CNG channel cells, membrane potential fluorescence; series mostly up to 22.9 µM
Chain of 3',5'-cyclic-AMP phosphodiesterase 4B (Homo sapiens) (Q07343 whole entry, looked up): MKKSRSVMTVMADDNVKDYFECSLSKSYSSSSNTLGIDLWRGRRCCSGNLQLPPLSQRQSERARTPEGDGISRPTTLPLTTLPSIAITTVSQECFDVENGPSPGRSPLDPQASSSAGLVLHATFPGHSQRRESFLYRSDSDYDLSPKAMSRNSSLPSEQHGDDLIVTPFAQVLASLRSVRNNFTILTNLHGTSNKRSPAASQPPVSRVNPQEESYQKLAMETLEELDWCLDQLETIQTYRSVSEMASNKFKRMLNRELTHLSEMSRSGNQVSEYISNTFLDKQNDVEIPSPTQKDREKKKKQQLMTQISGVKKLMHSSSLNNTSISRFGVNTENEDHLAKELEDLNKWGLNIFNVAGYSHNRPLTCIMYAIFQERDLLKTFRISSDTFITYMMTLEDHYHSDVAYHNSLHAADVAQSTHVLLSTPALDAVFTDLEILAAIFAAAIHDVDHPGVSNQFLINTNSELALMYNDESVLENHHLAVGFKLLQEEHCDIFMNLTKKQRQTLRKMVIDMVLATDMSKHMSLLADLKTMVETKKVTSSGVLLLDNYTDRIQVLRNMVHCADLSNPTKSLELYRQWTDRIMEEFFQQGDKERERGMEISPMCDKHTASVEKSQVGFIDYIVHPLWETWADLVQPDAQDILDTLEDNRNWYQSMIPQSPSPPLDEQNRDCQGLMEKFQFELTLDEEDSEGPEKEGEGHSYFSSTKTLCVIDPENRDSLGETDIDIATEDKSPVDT
Procedure, shortened: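 Cell-based read-out of cAMP via a modified cyclic nucleotide-gated channel and membrane potential dye (535/590 nm) in HEK293 cells expressing PDE4 endogenously. Compounds tested up to 22.9 uM final; 100 uM RO 20-1724 reference.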

[9] = biological target: Cytochrome P450 3A4 (Homo sapiens) (UniProt P08684); assay: qHTS Assay for Inhibitors and Substrates of Cytochrome P450 3A4 (AID 884); details: recombinant CYP3A4, Luciferin-PPXE luminescence; series mostly up to 57.1 µM; also: % is scaled to controls: 0 for no effect and ±100 for the full control effect; nearly all actives have a fitted effect of over 50% in size
Chain of Cytochrome P450 3A4 (Homo sapiens) (P08684 whole entry, looked up): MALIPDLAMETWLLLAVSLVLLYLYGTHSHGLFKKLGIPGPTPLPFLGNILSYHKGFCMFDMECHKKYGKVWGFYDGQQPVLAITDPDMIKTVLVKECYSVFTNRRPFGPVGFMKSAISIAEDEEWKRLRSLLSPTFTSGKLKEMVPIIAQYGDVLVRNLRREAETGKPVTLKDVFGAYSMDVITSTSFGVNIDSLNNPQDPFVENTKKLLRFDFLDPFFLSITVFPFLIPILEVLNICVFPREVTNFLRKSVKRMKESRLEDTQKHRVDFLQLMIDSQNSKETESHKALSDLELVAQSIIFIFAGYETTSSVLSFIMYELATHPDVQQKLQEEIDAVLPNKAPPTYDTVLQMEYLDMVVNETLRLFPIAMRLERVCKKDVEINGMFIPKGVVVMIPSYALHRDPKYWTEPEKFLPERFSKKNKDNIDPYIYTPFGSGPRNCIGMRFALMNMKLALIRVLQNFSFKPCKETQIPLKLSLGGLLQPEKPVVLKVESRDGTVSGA
Procedure, shortened: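 Luminescent readout of luciferin produced by CYP3A4 (20 nM) dealkylation of Luciferin-PPXE, 25 uM (its KM). NADPH-driven reaction ran 60 min at RT after 10 min compound preincubation; data scaled to 57 uM ketoconazole as 100% inhibition.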

[10] = Confirmation and Secondary Assay for Modulators of Hemoglobin Beta Chain Splicing at IVS2 654 locus (AID 910); details: HeLa EGFP-654 splicing reporter, GFP fluorescence, 48 h; series mostly up to 38.3 µM;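 also: HeLa cells stably carrying EGFP split by mutant beta-globin IVS2-654 intron; per-well total GFP intensity by laser scanning cytometry after 2-day treatment; % of control where 0% means no effect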
Procedure, shortened: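 Readout: per-well total peak green fluorescence (488 nm ex, 500–520 nm em) from objects 5–250 µm, reflecting correct splicing of an EGFP-654 reporter. Compounds were applied for 2 days at 37 °C to overnight-plated HeLa EGFP-654 cells; controls were DMSO and 500 nM IVS2-654 PNA.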

[11] = Confirmation and Secondary Assay for Modulators of Hemoglobin Beta Chain Splicing at IVS2 705 locus (AID 930); details: HeLa EGFP-705 splicing reporter, GFP fluorescence, 48 h; series mostly up to 38.3 µM;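 also: HeLa cells stably expressing the EGFP-705 splicing reporter; GFP fluorescence per well restored by corrected splicing of the IVS2-705 intron in EGFP; % of control where 0% means no effect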
Procedure, shortened: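 First, HeLa EGFP-705 cells are seeded at 500/well in Optimem with 2% FCS and left overnight. Next, compound or DMSO is added for 2 days. Finally wells are laser-scanned and total peak GFP intensity scored.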

[12] = qHTS Assay for Lipid Storage Modulators (AID 1519; calls by dose curve); details: Drosophila S3 cells, BODIPY lipid droplet/cell ratio, laser cytometry, cells loaded with oleic acid; for activity change, negative = inhibition: at 57.5 µM (top of the series)
Procedure, shortened: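 Cells seeded at 5,000 per well were treated with compounds over a concentration series and loaded with oleic acid (400 uM, as added). Lipid droplet fluorescence (488 nm excitation, 500-530 nm channel) was read by laser-scanning cytometry and normalized to 20 uM Triacsin C.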

[13] = biological target: Ubiquitin carboxyl-terminal hydrolase 1 (Homo sapiens) (UniProt O94782); assay: Inhibitors of USP1/UAF1: Pilot qHTS (AID 504865); details: purified USP1/UAF1, Ub-rhodamine cleavage fluorescence; series mostly up to 54.9 µM;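 also: rhodamine fluorescence freed from ubiquitin-rhodamine substrate followed over time; top concentration of the series differs between compounds; % is scaled to controls: 0 for no effect and ±100 for the full control effect; nearly all actives have a fitted effect of over 35% in size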
Chain of Ubiquitin carboxyl-terminal hydrolase 1 (Homo sapiens) (O94782 whole entry, looked up): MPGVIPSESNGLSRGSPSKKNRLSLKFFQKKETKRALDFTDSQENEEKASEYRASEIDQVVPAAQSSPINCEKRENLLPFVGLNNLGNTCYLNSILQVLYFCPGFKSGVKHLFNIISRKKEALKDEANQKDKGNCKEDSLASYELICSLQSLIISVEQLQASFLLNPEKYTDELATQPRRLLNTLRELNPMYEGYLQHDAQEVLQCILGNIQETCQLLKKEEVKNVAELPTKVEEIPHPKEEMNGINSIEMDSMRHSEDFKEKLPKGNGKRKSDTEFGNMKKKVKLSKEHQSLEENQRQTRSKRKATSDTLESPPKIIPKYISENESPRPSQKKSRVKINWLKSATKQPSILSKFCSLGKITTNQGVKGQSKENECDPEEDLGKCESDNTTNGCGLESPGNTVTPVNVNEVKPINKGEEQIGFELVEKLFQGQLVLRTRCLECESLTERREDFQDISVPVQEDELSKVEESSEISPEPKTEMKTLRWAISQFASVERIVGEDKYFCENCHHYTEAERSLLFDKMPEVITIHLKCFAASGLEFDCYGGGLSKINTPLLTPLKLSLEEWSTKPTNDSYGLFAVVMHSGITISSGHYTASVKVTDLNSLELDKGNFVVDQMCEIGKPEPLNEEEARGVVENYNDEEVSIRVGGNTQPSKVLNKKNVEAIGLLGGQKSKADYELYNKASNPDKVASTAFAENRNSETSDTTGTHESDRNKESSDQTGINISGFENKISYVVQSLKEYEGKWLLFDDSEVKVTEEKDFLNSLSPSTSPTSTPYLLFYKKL
Procedure, shortened: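 USP1/UAF1 complex at 1 nM preincubated 15 min at room temperature with compound, then Ub-Rho substrate added at 150 nM final. Fluorescence (480/540 nm) read kinetically in 50 mM HEPES pH 7.8, 0.5 mM EDTA, 1 mM TCEP, 0.1 mg/ml BSA, 0.01% Tween-20.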

[14] = Primary qHTS for small molecule stabilizers of the endoplasmic reticulum resident proteome: Secreted ER Calcium Modulated Protein (SERCaMP) assay (AID 1508630); details: SH-SY5Y GLuc-SERCaMP (Gaussia luciferase released on ER calcium loss) secretion, thapsigargin, luminescence; series mostly up to 38.4 µM; also: % is scaled to controls: 0 for no effect and ±100 for the full control effect
Procedure, shortened: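 The SH-SY5Y reporter protocol was run at 3 concentrations up to 38.3 uM (primary) or 11 concentrations (follow-up): 16 h compound, 100 nM thapsigargin for 4 h, then extracellular luciferase luminescence.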

[15] = biological target: Cytochrome P450 3A4 (Homo sapiens) (UniProt P08684); assay: qHTS Assay for Activators of Cytochrome P450 3A4 (AID 885); details: recombinant CYP3A4, Luciferin-PPXE luminescence, 60 min; series mostly up to 57.1 µM; also: nearly all actives have a fitted effect of over 65% in size
Procedure, shortened: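 Luminescent readout of luciferin formed from 25 uM Luciferin-PPXE (KM level) by 20 nM CYP3A4 in 200 mM KPO4, with 60 min NADPH-driven reaction at room temperature after 10 min compound exposure. Ketoconazole (57 uM) defined 100% inhibition.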

[16] = qHTS Assay for Identification of Small Molecule Agonists for Hypoxia Response Element Signaling Pathway (AID 914; active = well fitted activation curve with a large enough effect in the signal ratio, with a control signal flat, not every such curve was filed as active; the % refers to the signal ratio; also: % of control where 0% means no effect); details: ME-180 HRE-bla reporter, beta-lactamase ratio, CoCl2, 17 h; activation: stronger effect = higher value
Procedure, shortened: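 Positive modulation of EC50 CoCl2-induced hypoxia response element signaling is measured in ME-180 cells with a beta-lactamase reporter. Compounds are titrated, incubation runs 17 hours, and %Activity derives from the blue/green ratio.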

[17] = AP1 Signaling Pathway (AID 357; active = well fitted curve in either direction with a large enough effect, not every such curve was filed as active); details: ME-180 (cervical carcinoma) AP-1-bla reporter, EGF-induced, beta-lactamase ratio, 5 h; at 7.69 µM (top of the series) unless noted
Procedure, shortened: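 Cells are seeded overnight, exposed to compound titrations and an EC50 level of EGF for 5 hours at 37 °C, then loaded with CCF4 dye for 2.5 hours. Beta-lactamase activity under the AP-1 element is read as a blue/green ratio.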

[18] = measured here: cell count channel max response
[19] = measured here: lipid channel max response

CN(C)c1ccnc(-c2ccccc2C(F)(F)F)n1
11.7%: max response [12, 18]
active: Potency [2] 7.94 µM
inactive: Potency [1] > 11.4 µM | activity change, negative = inhibition [3] 6.88% | activity, negative = inhibition [4] 1.29% | Potency [5] > 46 µM | Potency [6] > 46 µM | outcome [7] | Potency [8] | Potency [9] | outcome [10] | outcome [11] | activity change, negative = inhibition [12] 5.14% | Potency [13] | Potency [14]
18.9%: max response [12, 19]

COc1ccccc1CNc1ncncc1-c1cccc(C#N)c1
active: Potency [2] 10 µM
-8.3%: max response [12, 18]
inactive: Potency [1] > 11.4 µM | activity, negative = inhibition [4] -0.225% | Potency [5] > 46 µM | Potency [6] > 46 µM | outcome [7] | Potency [8] | Potency [15] | outcome [10] | activation [16] -9.43% | outcome [11] | activity change, negative = inhibition [12] 6.39% | Potency [13] | Potency [14]
8.29%: max response [12, 19]

O=C(Nc1ccccc1)N1CCCC2(CCN(C(=O)c3ccco3)CC2)C1
active: Potency [2] 20 µM
20.3%: max response [12, 19]
inactive: activity change, negative = inhibition [17] -8.89% | activity change, negative = inhibition [3] -7.1% | activity, negative = inhibition [4] -4.1% | outcome [7] | Potency [8] | Potency [15] | activity change, negative = inhibition [12] 4.55% | Potency [14]
12%: max response [12, 18]

Source: PubChem BioAssay (NCATS)
